# This is part of a sample that, as a whole, favours compounds with a hit. Of some 83,000 tested, about 20% had one in any assay.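 Compound tested at a single concentration for 48 hours in 96-well plates; a percent growth value below 10 was scored as active.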 Unmarked numbers belong to inactive results. Calls of active or inactive are those of the source.
# Test system: MDA-MB-468 breast
# Experiment: NCI-60 one-dose screen, 48 h (100 = growth as untreated, 0 = no growth, -100 = all killed)
# Conditions: 10 µM unless noted
row,Compound,growth
1,C=C(C)CCCC(C)CC#N (stereo not given),93.3%
2,CCN1C(=S)N(CC)C2C1NC(=S)N2/N=C/C=C/c1ccccc1 (stereo not given),2.3% (active)
3,O=C(CN1CCCCC1)Nc1ccc2oc(=O)ccc2c1,107%
4,CCOC(=O)C1=C(C)N=C2Sc3cccc(OC)c3N2[C@H]1c1ccccn1,108%
5,COc1cc2nc(N3CCCC3)nc(NCc3ccccc3)c2cc1OC,45.2%
6,CC(=O)CC(C)(C)c1ccc(Cl)cc1,90.4%
7,Cc1nn(-c2nc(-c3cc4ccccc4oc3=O)cs2)c(C)c1N=Nc1ccccc1,103%
8,COc1ccc2nc3ccccc3c(NCc3ccc(Cl)cc3)c2c1,-30.6% (active)
9,Cc1cc(C)cc(NCCC#N)c1,107%
10,O=C(/C=C/c1ccc(C(F)(F)F)cc1)Nc1ccc(C=C2c3ccccc3C(=O)c3ccccc32)cc1,33.5%
11,COc1cc(C(=O)Nc2cc(O)c(C/C=C(\C)CCC=C(C)C)c(O)c2)cc2c1O[C@]1(C)CC[C@@H](O)C(C)(C)[C@H]1C2,3.89% (active)
12,CC(=O)OCC(=O)[C@@]1(O)[C@H](C)C[C@H]2[C@@H]3C=C(C)C4=Cc5c(cnn5-c5ccc(F)cc5)C[C@]4(C)[C@H]3[C@@H](O)C[C@@]21C,-22.6% (active)
13,Nc1nc(SCc2cccc([N+](=O)[O-])c2)c2[nH]cnc2n1,64.5%
14,N=C(N)c1ccc(-c2ccc(-c3ccc(Cl)c(Cl)c3)o2)cc1,-70.3% (active)
15,NC(N)=N/N=C/c1ccc(Br)cc1,8.33% (active)
16,NS(=O)(=O)c1ccc(CCN2C(=O)c3cc(Cl)c(Cl)cc3C2=O)cc1,119%
17,CCCCCSc1ccc2nc(NC(=O)OCCC)sc2c1,9.55% (active)
18,NC1=NC(c2ccccc2OS(=O)(=O)c2ccc(Br)cc2)n2c(nc3ccccc32)N1 (stereo not given),104%
19,CCn1c2c(c3ccccc31)SC1c3cccn3CCN1C2=S (stereo not given),-1.66% (active)
20,O=C(Nc1ccccc1)Oc1cccc2cccnc12,96.9%

row,Compound,growth
1,COc1cc2c(cc1OC)C(Sc1ccc(F)cc1)c1c(nc(N)c(C#N)c1N)O2 (stereo not given),-56.4% (active)
2,C#CCOc1ccc(/C=N/Nc2nc(-c3ccc(OC)cc3)cs2)cc1,45.3%
3,Cc1ccc(NC(=O)Nc2nc3ccccc3s2)cc1NC(=O)Nc1nc2ccccc2s1,96%
4,C[C@]12CC[C@H](O)CC1=CC[C@@H]1[C@@H]2CC[C@]2(C)C(c3cccnc3)=CC[C@@H]12,15.2%
5,COc1ccc(-c2nc3ccc(-c4nc5ccc(N6CCN(c7ccc(F)cc7)CC6)cc5[nH]4)cc3[nH]2)cc1OC,67.4%
6,NS(=O)(=O)c1cc(Br)c2c(c1)S(=O)(=O)NCN2,126%
7,COc1cc2cc(Oc3ccc(NC(=O)c4cccc(C(F)(F)F)c4)cc3)c(C)nc2cc1OC,9.35% (active)
8,CCCNNC(=O)c1ccc(-c2ccc(NC(=O)CCCCCCC(=O)N[C@H](C(=O)N3C[C@H](O)C[C@H]3C(=O)N[C@@H](C)c3ccc(-c4scnc4C)cc3)C(C)(C)C)cc2)cc1,-10.1% (active)
9,CCCCCCCC[C@@H](O)CC(=O)N[C@@H](CC(N)=O)C(=O)N[C@@H](CCC(N)=O)C(=O)N[C@@H](CC(=O)c1cc(C)cc(O)c1C(=O)c1c(O)cccc1O)CC(C)C,3.34% (active)
10,CCCCCCCCCCCCCCCCC(C(=O)O)C(O)(CC(=O)O)C(=O)O (stereo not given),102%
11,COc1cc(OC)cc(C(=O)C[n+]2cccc3cc[nH]c32)c1,90.9%
12,O=C1c2c(c3c4ccccc4[nH]c3c3ccc4ccccc4c23)C(=O)N1CCN1CCCCC1,-0.798% (active)
13,CS(=O)(=O)Nc1cncc(-c2ccc3ncnc(Nc4cncc(Cl)c4)c3c2)c1,16.7%
14,CC(C)C(=O)c1ccc(Cl)s1,91.6%
15,O=C(NNc1nc2cc(F)c(F)cc2n2cccc12)c1ccncn1,-25.6% (active)
16,COc1ccc(-c2nnc(SCC(=O)N3CCN(c4cc5c(cc4F)c(=O)c(C(=O)O)cn5C4CC4)CC3)o2)cc1OC,96.4%
17,COC(=O)c1ccc(CSc2nnc(-c3ccncc3)o2)cc1,115%
18,C/C(=C(\c1ccc(O)cc1)c1ccc(OCCN2CCCCCC2)cc1)c1ccc(Cl)cc1,-88% (active)
19,O=C1c2cc3c(cc2-c2c1c1ccc(Cl)cc1c(=O)n2C[C@H](O)[C@@H](O)[C@H](O)CO)OCO3,-63.4% (active)
20,Nc1nc2ncc(CCNc3ccc(C(=O)NC(CCC(=O)O)C(=O)O)cc3)nc2c(=O)[nH]1 (stereo not given),96.7%

# Reference: PubChem BioAssay (NCI)
